ChEMBL document CHEMBL3988442, “University of Dundee, Small-Polar-MMV Screening Library” (2021)
Out of some 48,000 compounds screened, about 13,000 (27%) showed an effect of 50% or more. The list shows a part of the results.

System: Wolbachia pipientis
Assay: Anti-Wolbachia Cell-Based Screen
Format: functional
Design: scale not given: in the data most compounds retested in dose-response had high values
Settings: 5 µM

SMILES | Percent Effect [%]
O=C(c1ccncc1F)N1CCCC1c1nc(-c2ccccc2)n[nH]1 (centres undefined) | 0.33
CCC1CCCCN1C(=O)Cn1nc(-c2cc(C)oc2C)cc(N)c1=O (centres undefined) | 172.7
CCCc1cc(NCc2noc(COC)n2)n2nccc2n1 | 6.33
Cc1noc(C)c1CN1CCn2c(CN3CCN(C)CC3)cnc2C1.O=C(O)C(F)(F)F.O=C(O)C(F)(F)F.O=C(O)C(F)(F)F | -4.762
Cn1cnnc1C1CCCN(C(=O)c2ccccc2Cl)C1 (centres undefined) | 1.344
Cn1c(Cn2ccnc2)nnc1C1CCN(C(=O)c2ccncc2)CC1 | 74.15
Cc1nc(O)c2nnn(C[C@H]3CCCN3C(=O)c3ccccc3F)c2n1 | 81.62
COCC(C)(C#N)NC(=O)COc1ccccc1 (centres undefined) | -21.26
CCn1c(C2CCCN(Cc3ccc(OC)c(C)c3C)C2)nn(C)c1=O (centres undefined) | 24.51
Cn1ncc(Cl)c1C(=O)NCCN1CCC(O)(c2ccc(F)cc2)CC1 | 129.2
CN(C)c1cc(CNC(=O)Nc2nncs2)ccn1 | 51.52
Cc1nc(C)n(Cc2cccc(NC3CCN(C)C3=O)c2)n1 (centres undefined) | -8.315
CCC(CO)N(Cc1ccco1)C(=O)c1cccnc1NC (centres undefined) | -5.429
CCn1cnnc1C1CCN(C(=O)c2ccc(OC(C)C)nc2)CC1 | 106.8
c1cnc2c(c1)nc1n2[C@@H](CNC2CCOCC2)COC1 | -0.09884
Cc1nc(NC(=O)N(C)Cc2ccsc2)nn1C | 1.412
O=C(c1cc(Cn2cnc3ccccc32)on1)N1CCOCC1 | -10.83
CC(C)C(=O)N1CCC12CCCN(C(=O)c1ccnnc1)C2 (centres undefined) | -3.572
Cc1csc(CNC(=O)NCc2ccc3c(c2)OCCO3)n1 | -13.77
CCCc1nc(C)c(C(=O)NCCN2CCCCC2)s1 | 125.3
CC(Oc1cccc(Cl)c1)C(=O)Nc1cnn(CC(=O)NC2CC2)c1 (centres undefined) | 3.95
CCc1csc(C2CCCN(C(=O)c3ccncc3)C2)n1 (centres undefined) | 12.22

SMILES | Percent Effect [%]
CC(NC(=O)C1CCCC1)c1nncn1C(C)C (centres undefined) | 0
O=C(NCCCOCC1CCCO1)c1cccnc1N1CCCC1 (centres undefined) | -6.483
CCn1nc(C)c(C(C)NC(=O)c2cccc(NCC(=O)O)c2)c1C (centres undefined) | -10.01
COc1c(CNCc2ccnc(N3CCCC3)c2)c(C)nn1C | 5.629
O=C(NCc1ccccn1)NCC(O)c1ccccc1C(F)(F)F (centres undefined) | -3.765
COc1ncc(C2(O)CCN(Cc3cc(F)ccc3F)CC2)c(OC)n1.Cl | 106.6
CCOCC(=O)N1C[C@@H]2COC[C@]2(c2nc(C)no2)C1 | 107.1
CC1c2ncc(Cn3cncn3)n2CCN1C1CCOCC1.O=C(O)C(F)(F)F (centres undefined) | -16.95
Cc1nn(CC(=O)N2CCN(c3ncccn3)CC2)c(C)c1Cl | 17.26
Cc1cnn(CCC(=O)NC2CCc3nc(C)cn3C2)c1 (centres undefined) | 105.9
CC(C)C(C#N)N1CCN(C(=O)c2cc(-c3ccccn3)no2)CC1 (centres undefined) | -9.203
O=C(C1=CCCC1)N1C[C@H](Oc2cccnc2)[C@H]2OCCC[C@H]21 | 9.91
COCCN(C(=O)c1ccccn1)c1nc2c(s1)CCc1c-2cnn1C | 88.66
Cn1c(C2CCCCN2C(=O)CN2CCCC2=O)nc2ccccc21 (centres undefined) | 3.336
O=C(Nc1ccc2ncccc2c1)C1CC(=O)N(Cc2ccccn2)C1 (centres undefined) | -4.026
Cn1cc(C(=O)NC2CCN(Cc3ccn(C)c(=O)c3)CC2)cn1 | -2.603
Cc1nn(C)cc1CNCc1ccc(N(C)C)cc1 | 119.7
O=C(OCc1ccccc1)N1CC[C@H]2CC(CO)O[C@@H]2C1 (some centres undefined) | -8.669
Cc1cnn(CC2CCCCN2Cc2nc(N)c3ccccc3n2)c1 (centres undefined) | -1.986
Cc1cnc(NCc2cnn(C)c2)nc1-c1cnn(C)c1 | 107.4
O=C(NCc1cccnc1)NC1CCCN(c2ncccn2)C1 (centres undefined) | 12.61
Cc1cnn(CC2CCCN2C(=O)c2sccc2-n2cnnn2)c1 (centres undefined) | 107.4

SMILES | Percent Effect [%]
Cn1nc(Cn2cccn2)c2c1CN(C1CCOCC1)C2.O=C(O)C(F)(F)F | 2.859
Cc1ccc(CN2CCC3(CCCC(=O)N3)CC2)s1.O=C(O)C(F)(F)F | -45.29
O=C(NC1CCC(N2C(=O)CCC2=O)CC1)c1c[nH]c2ccccc12 (centres undefined) | -1.536
CCc1nc(CN(C)C2CCN(Cc3nnc(C4CCC4)o3)C2)no1 (centres undefined) | 110.6
COCc1ccccc1NC(=O)NCc1ccc(OCC2CC2)nc1 | 7.542
Cc1ccc(CN(C)C(=O)NCC(C)(C)S(C)(=O)=O)s1 | -13.6
CCS(=O)(=O)N1CCc2nc(N3CCOCC3)nc(N(C)C)c2CC1 | -7.887
CCNC(=O)[C@@H]1C[C@H](NC(=O)c2ccccc2C#N)CN1CCCSC | -7.827
O=C(CCc1nc2ccccc2[nH]1)NC1CCOC2(CCOCC2)C1 (centres undefined) | 103.6
O=C(NCC1(O)CCOc2ccccc21)Nc1ccccc1 (centres undefined) | -14.8
CCn1cc(Br)c(C(=O)NCc2cccnc2)n1 | 4.447
O=C(CCS(=O)(=O)C1CCCC1)NCCc1cccnc1 | 3.812
Cc1nnc2n1CCN(CCOc1ccccc1)C2 | 2.68
c1cc(CN2CCN(Cc3cscn3)CC2)cs1 | -0.1438
CCN(CC)C(C)CNC(=O)c1cccnc1Oc1cccnc1 (centres undefined) | -104.8
CCS(=O)(=O)c1ccc(N2CCC(NC(=O)c3cnn(C)c3)CC2)cc1 | 0.7528
CCOCc1nc2c(c(N3CC=CC3)n1)CCN(CC1CC1)CC2 | -17.04
CCC1CN(c2cnn(C)c(=O)c2Cl)CCO1 (centres undefined) | 22.68
NC1(CN2CCCCC2)CCCCC1 | 100.8
CCC(Sc1ncc(CO)n1C)c1ccccc1 (centres undefined) | 5.427
Cc1cccc(CN2CCCC2(C(N)=O)c2cnccn2)n1 (centres undefined) | 94
CCOC(C(=O)N1CCn2c(C)nnc2C1)c1ccccc1 (centres undefined) | -1.753

SMILES | Percent Effect [%]
CCc1nnsc1C(=O)N1CCCN(Cc2ccc(C)cc2)CC1 | 9.546
NC(=O)c1cccc(CC2CCN(C(=O)CCc3cccc(F)c3)C2)c1 (centres undefined) | -3.46
Cc1nc(C2CCCN(C(=O)c3cc(C)sc3C)C2)no1 (centres undefined) | -7.599
CC(C)C1CN(c2ncc(F)cn2)CCC(=O)N1Cc1ccc(F)cc1 (centres undefined) | 23.16
COc1cc2c(cc1CNC(=O)C(C)n1ccnc1C(C)C)CCC2 (centres undefined) | -11.78
CCC(C)N(Cc1cccnc1)Cc1ccccc1Cn1cccn1 (centres undefined) | 1.099
O=C(C1CC1)N1C[C@H]2CNC[C@@]2(C(=O)NCCCc2ccccc2)C1 | -23.56
O=c1nc(SCc2ccc(Cl)cc2)c2c(n1CCO)CCC2 | 7.751
COc1cccc(-c2nc(CNCCc3cccnc3)cs2)c1 | 20
CCn1ncnc1CN1CCC(CNC(=O)c2cccc(C)n2)C1 (centres undefined) | 95.93
CNc1cc(CNC(=O)c2ccccc2)nc(-c2ccncc2)n1 | -7.143
CN(Cc1cnc(N)nc1)C(=O)C1CC(=O)N(Cc2ccncc2)C1 (centres undefined) | -0.2602
C[S+]([O-])c1ccc(NC(=O)CC2=CCCCC2)cc1 (centres undefined) | -2.422
CCOCCn1c(=O)[nH]c2cc(C(=O)N(C)Cc3cnn(C)c3)ccc21 | 6.487
Cn1nc(COCC2CC2)c2c1CCN(C(=O)c1ccno1)C2 | 2.608
CCc1ncc2c(n1)CN(C(=O)CCCc1ccc(OC)cc1)C2 | -1.775
CN(CCCOc1ccccc1)C(=O)CN1CCc2cncnc2C1 | 0.7453
CC1CN(C(=O)Nc2cc(C(F)(F)F)c[nH]c2=O)CCO1 (centres undefined) | 83.43
CS(=O)(=O)N1CCC2(CC1)CC(NCc1ccccn1)c1ccccc12 (centres undefined) | 90.85
c1nc2n(c1CN1CCOCC1)CCN(C1CCOC1)CC2 (centres undefined) | -7.987
COc1ccc2c(c1)C(C(=O)N(C)CCCc1cnn(C)c1)CC(=O)N2 (centres undefined) | -51.57
CC(C)SCCn1ccc2[nH]c(=O)c(C#N)cc2c1=O | -14.16

SMILES | Percent Effect [%]
COC(=O)C(O)C1CCN(Cc2cccc(-n3cccn3)c2)CC1 (centres undefined) | 8.265
CCO[C@@H]1CC[C@H]2[C@H]1OCCN2Cc1ccc(F)cc1 | 96.26
Nc1nccnc1C1CN(Cc2ccc(OCC(=O)O)cc2)CCO1 (centres undefined) | 171.8
Cc1nc(C2CCCN2Cc2nnc(Cc3ccccc3)o2)no1 (centres undefined) | -12.76
CCN(CC)c1ccc(C(=O)NCc2cccnc2-n2cncn2)cn1 | 14.25
CCOc1cc(=O)n2c(c1C(=O)OCc1ccc(OC)cc1)CCCC2 | 91.51
CCC(CC)CNC(=O)N(C)C(C)c1ccccn1 (centres undefined) | -0.07078
CCCS(=O)(=O)N(C)C(=O)CCc1ccccc1 | -9.766
Cc1noc(C)c1CC(=O)NCCc1cccs1 | 21.95
O=C(Nc1cccc(OCc2ccc(F)cc2)c1)C1COCCO1 (centres undefined) | -6.014
Cn1cc(C(=O)N[C@H]2CN(Cc3nccs3)[C@@H]3CCCO[C@H]23)cn1.O=C(O)C(F)(F)F | -3.983
CC(C(=O)N1CCc2ccccc21)N1CCc2cncnc2C1 (centres undefined) | 1.414
CNC(=O)C1CCC(NC(=O)N(C)Cc2c(C)noc2C)CC1 (centres undefined) | 3.279
N[C@@H]1CCN(Cc2ccccc2CS(=O)(=O)c2ccccc2)C[C@H]1O | -11.48
Cc1ccnc(C(NC(=O)c2oc(C)nc2C)C2CC2)n1 (centres undefined) | -17.11
CC(O)CN1CCC(CNCc2cn(-c3ccccc3)nn2)CC1 (centres undefined) | 3.471
COc1coc(C(=O)Nc2nc(-c3cccnc3)cs2)cc1=O | 125.3
COc1ccc(CN2CC(O)CN(C(=O)OCC(C)C)CC2=O)cc1 (centres undefined) | 126.2
Cc1cc(NC(=O)CCN2CCn3c(nnc3C3CC3)C2)no1 | -0.2298
CCc1ccc(C2CCCCCN2C(=O)CNC(=O)C2CC2)o1 (centres undefined) | -5.222
CCN(Cc1ccncc1)c1cc(C2CCN2C(C)=O)nc(C)n1 (centres undefined) | 128.1
